Reference: PMC4336329 (PLoS ONE, 2015)
About 14,000 (4.5%) of roughly 310,000 compounds showed an effect of 50% or more. Effects have a minus sign here. The sample as a whole holds a higher share of strong results than the screen did.

Target: human ether-à-go-go-related gene (hERG) potassium channel (human, UniProt Q12809)
Assay: primary screen, population patch clamp on CHO cells stably expressing hERG; higher = less effect of the substance
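Also: peak tail current of the secondary pulse compared with the same well before compound.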

human ether-à-go-go-related gene (hERG) potassium channel, sequence (Q12809 whole entry, looked up): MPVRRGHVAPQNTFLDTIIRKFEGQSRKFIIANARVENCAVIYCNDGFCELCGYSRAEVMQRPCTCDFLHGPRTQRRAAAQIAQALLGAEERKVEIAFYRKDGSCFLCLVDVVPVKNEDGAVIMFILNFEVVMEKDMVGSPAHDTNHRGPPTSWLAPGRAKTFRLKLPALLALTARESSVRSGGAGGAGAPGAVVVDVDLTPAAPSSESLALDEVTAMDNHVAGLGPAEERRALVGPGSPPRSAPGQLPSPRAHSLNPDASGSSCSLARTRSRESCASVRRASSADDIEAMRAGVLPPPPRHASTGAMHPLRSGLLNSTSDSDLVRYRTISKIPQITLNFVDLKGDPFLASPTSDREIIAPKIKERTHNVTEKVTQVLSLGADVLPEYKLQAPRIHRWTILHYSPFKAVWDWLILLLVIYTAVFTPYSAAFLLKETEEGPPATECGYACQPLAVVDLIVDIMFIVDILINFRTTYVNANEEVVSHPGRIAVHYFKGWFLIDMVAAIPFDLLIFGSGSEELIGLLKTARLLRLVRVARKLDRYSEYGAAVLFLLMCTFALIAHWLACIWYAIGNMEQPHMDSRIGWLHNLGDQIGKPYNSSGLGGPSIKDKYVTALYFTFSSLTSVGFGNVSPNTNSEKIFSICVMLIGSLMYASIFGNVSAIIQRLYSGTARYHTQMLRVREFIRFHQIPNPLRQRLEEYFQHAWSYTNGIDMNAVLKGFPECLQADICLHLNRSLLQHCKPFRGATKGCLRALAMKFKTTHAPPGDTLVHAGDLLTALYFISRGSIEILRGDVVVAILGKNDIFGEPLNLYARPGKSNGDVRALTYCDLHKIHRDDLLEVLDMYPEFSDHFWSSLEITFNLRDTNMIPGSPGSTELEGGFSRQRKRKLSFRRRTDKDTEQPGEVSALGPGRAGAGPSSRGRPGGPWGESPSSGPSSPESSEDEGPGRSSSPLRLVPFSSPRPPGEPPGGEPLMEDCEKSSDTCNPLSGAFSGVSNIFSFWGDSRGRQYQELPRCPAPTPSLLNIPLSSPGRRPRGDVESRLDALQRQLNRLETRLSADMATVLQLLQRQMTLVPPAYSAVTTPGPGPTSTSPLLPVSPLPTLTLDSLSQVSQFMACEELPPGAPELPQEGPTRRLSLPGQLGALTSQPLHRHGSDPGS

| Structure (SMILES) | hERG current change (%, negative = inhibition) at 10uM [%] |
| --- | --- |
| Cn1nc(-c2ccccc2)c2nc3ccccc3nc21 | -5.31 |
| O=C1CCN(CCc2ccccc2)CCN1CCSc1ccc(Br)cc1 | -80.1 |
| CN1CCN(CCNC(=O)Cn2c(=O)c3cccn3c3ccc(F)cc32)CC1 | 14.1 |
| c1ccc(CNCc2ccc3c(c2)OCO3)nc1 | 11.2 |
| O=C(c1ccc(S(=O)(=O)N2CCOCC2)cc1)N(Cc1ccco1)Cc1cccs1 | -44.5 |
| CCC(=O)N1C(Cc2ccccc2)COC1(C)C (centres unmarked) | -73.4 |
| O=C(CN1CCN(c2ccccn2)CC1)Nc1ccc(Br)cc1 | -57.7 |
| O=C1C=C(c2cc3ccccc3s2)C[C@@H](c2ccc(F)cc2)C1 | 5.01 |
| O=C(O)C(=O)O.O=S(=O)(c1ccc(Cl)cc1)N(CCCN1CCOCC1)Cc1cccs1 | -63.7 |
| COc1cccc2c1-c1c(C(=O)O)cccc1C2=O | 15.7 |
| NC(=O)Cn1nnc(-c2ccc(CN3CCCCC3)cc2)n1 | 21.6 |
| Cc1ccc(CNS(=O)(=O)c2ccc3c(c2)NC(=O)C(C)S3)cc1 (centres unmarked) | -1.22 |
| COc1ccc(-c2nc3c(n2O)CCc2c-3no[n+]2[O-])cc1 | 10.6 |
| CCCCOc1ccc(C(=O)NCC(=O)N(C)CC(=O)Nc2ccc(N3CCOCC3)cc2)cc1 | -27.4 |
| NS(=O)(=O)c1ccc(CCNC(=O)c2ccc(Cl)cc2[N+](=O)[O-])cc1 | 16.7 |
| O=C(CSc1ccccc1)Nc1nccs1 | -3.78 |

| Structure (SMILES) | hERG current change (%, negative = inhibition) at 10uM [%] |
| --- | --- |
| Oc1ccccc1/C=N/NC(=S)NC1CC2CC1C1C=CCC21 (centres unmarked) | 27.3 |
| Cc1oc(C2CC2)cc1C(=O)O | -9.52 |
| O=C(NC(=S)Nc1ccccc1C(=O)O)c1cncc(Br)c1 | 23 |
| COc1ccc(OC)c(-c2cc(C(=O)NCCN3CCOCC3)no2)c1 | -5 |
| CC(C)(C)NCC(O)COc1ccccc1C(=O)CCc1ccccc1.Cl (centres unmarked) | -69.9 |
| COc1ccc(NC(=O)CN(C)C(=O)c2ccccc2SCC(=O)N2CCCC2)cc1 | 10.5 |
| COc1ccc(NC(=O)C23CC4CC(C2)CC(n2cnc(Br)n2)(C4)C3)c(C)c1 | -9.06 |
| COc1cccc(C2CC(c3cccc(OC)c3)n3nc(N)nc3N2)c1 (centres unmarked) | -4.11 |
| CCOC(=O)N[C@H](Cc1c[nH]c2ccccc12)C(=O)NC1CC1 | 3.42 |
| Nc1nc(Nc2ccccc2)nc(N2CCCC2)c1[N+](=O)[O-] | -34.5 |
| CN(Cc1cn(C)nc1-c1ccccc1F)CC1CCN(Cc2ccccc2)CC1 | -15.6 |
| Cn1nccc1C(=O)N1CCCC(C(=O)c2ccc(C(F)(F)F)cc2)C1 (centres unmarked) | 6.14 |
| CCCCCC(=O)N1CC2(CC(c3cccc(NC(=O)CC(c4ccccc4)c4ccccc4)c3)=NO2)C[C@@H]1C(N)=O (some centres unmarked) | 11.4 |
| CCCCCC(=O)NNC(=O)Cc1ccc([N+](=O)[O-])cc1 | -1.38 |
| C=CCn1c(CCNC(=O)c2cccs2)nnc1SCC(=O)c1ccc(Cl)cc1 | -38.5 |
| COc1ccc(N2CCN(C(CNC(=O)Oc3ccccc3)c3cccnc3)CC2)cc1 (centres unmarked) | -27.5 |
